Laboratory results from PubChem BioAssay AID651994 (Sanford-Burnham Center for Chemical Genomics, 2013).
In all, about 2,500 compounds went through this assay and about 790 (32%) were called active.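 How the source made its calls: active means mean cytotoxicity at 5 µM above about 25% (limit read from the data); inactive means the rest.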 Only a sample is shown.

Experiment: cytotoxicity in Sufu-KO-LIGHT cells, confirmation, cytotoxicity control for Gli-SUFU antagonist project, cell-based, ATP luminescence, single concentration (AID 651994);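 further: cells exposed to compound overnight for roughly 16 to 18 hours; plate controls were DMSO wells with cells for no effect and medium without cells for full effect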
Conditions: at 5 µM, hits give high values

SMILES	cytotoxicity
Cc1ccc(Nc2nc(N3CCOCC3)nc(N3CCOCC3)n2)cc1Cl	40.8% (active)
CCc1c(C)[nH]c(=S)c(C#N)c1C	9% (inactive)
Cc1cc([N+](=O)[O-])c(-c2ccc(/C=N/n3cnnc3)o2)cc1Cl	3.83% (inactive)
O=C(c1cc(Cl)cc(Cl)c1)N1CCC(=O)N(C(COCc2ccccc2)Cc2ccccc2)CC1 (stereo not drawn)	21.8% (inactive)
CCCOc1ccccc1C1CC(=O)Nc2cc3c(cc21)OCO3 (stereo not drawn)	48.1% (active)
c1ccc(-n2nnnc2N2CCOCC2)cc1	10.1% (inactive)
CN(C)CCSc1nc(N)c2c3c(sc2n1)COC(C)(C)C3	9.54% (inactive)
COc1ccc(OC)c(/C=N/NC(=O)c2ccc[n+](CC(=O)c3ccccc3)c2)c1	26.3% (active)
CCCC1=Nc2cc(C(=O)NCc3ccco3)ccc2Sc2ccccc21	53.8% (active)
CC(C)Oc1ccc(CN2CCC(n3nccc3NC(=O)c3cccnc3)CC2)cc1	4.98% (inactive)
Cc1ccc(S(=O)(=O)NC(C)C(=O)Nc2ccccc2C(=O)N2CCCC2)cc1 (stereo not drawn)	12.8% (inactive)
COc1ccccc1C1C2=C(COC2=O)Nc2cc3c(cc21)OCO3 (stereo not drawn)	50.9% (active)
Cc1nn(C)c(Cl)c1CN1CCC(n2nccc2NC(=O)C2CCCC2)CC1	16.4% (inactive)
CCNC(=S)N(CCN(CC)CC)Cc1cc2cc3c(cc2[nH]c1=O)OCO3	6.68% (inactive)
CCOC(=O)c1ccc(NC(=O)Cn2cnc3cc(C)c(C)cc32)cc1	24.9% (inactive)
COCCn1c(CN2CCC(Cc3ccccc3)CC2)nc2c1c(=O)n(C)c(=O)n2C	19.8% (inactive)
O=C1C=C(c2ccnc3cc(Cl)ccc23)C[C@@H](c2ccc3c(c2)OCO3)C1	30.6% (active)
COC(=O)c1ccc(CSc2nnc(N)s2)o1	21.4% (inactive)
CN(C)CCN(C(=O)C1CCCCC1)c1nc2cc3c(cc2s1)OCO3	20.3% (inactive)
Brc1c(CSc2nncc3ccccc23)nc2ccccn12	-3.37% (inactive)

SMILES	cytotoxicity
CNc1nnc(-c2ccco2)s1	-0.36% (inactive)
Nc1ccc(C(=O)N2CCN(S(=O)(=O)c3ccc(Cl)cc3)CC2)cc1[N+](=O)[O-]	14.4% (inactive)
CNc1ccc(SC#N)cc1	3.32% (inactive)
CCN1/C(=C/C(=S)Nc2ccccc2)Sc2ccccc21	-1.08% (inactive)
CC(=O)/C(=N\Nc1ccc(Cl)cc1Cl)Sc1cccc2cccnc12	25.7% (active)
Cc1cccc2nc(CSc3nc4[nH]ncc4c(=O)n3-c3cccc(Cl)c3)cc(=O)n12	20.1% (inactive)
N#CC(C#N)=CN=c1ccn(Cc2ccc(Cl)cc2Cl)cc1	29.5% (active)
CCN(CC(=O)Nc1cc(Cl)ccc1C)C(=O)CSCc1ccc(C)cc1	6.16% (inactive)
C=CCn1c(SCC(=O)CC(=O)OCC)nc2cc(C(=O)N3CCC(C(N)=O)CC3)ccc2c1=O	3.69% (inactive)
Cc1ccc(C)c(S(=O)(=O)N2CCN(c3ncnc4sccc34)CC2)c1	69.2% (active)
CCCCC(=O)NC(c1ccc(OC)c(OC)c1)c1ccc2cccnc2c1O (stereo not drawn)	19.2% (inactive)
COc1ccc(C(=O)NCc2nnc(SCCOc3ccccc3)n2C)cc1	10.2% (inactive)
CC(=O)Nc1ccc(NC(=O)c2ccc3c(c2)C(=O)N(c2ccccc2C)C3=O)cc1	24.5% (inactive)
COc1cc(C(=O)OC2CCOC2=O)c([N+](=O)[O-])cc1OC (stereo not drawn)	3.16% (inactive)
CC[n+]1c(C)n(-c2ccccc2)c2ccc(NC(C)=O)cc21	29% (active)
COc1ccc(NS(=O)(=O)c2ccc(NC(C)=O)cc2)cc1OC	14% (inactive)
CC(C)C(=O)Nc1nnc(SCC(=O)N2C(C)CCCC2C)s1 (stereo not drawn)	1.96% (inactive)
CC1(C)CC(=O)c2c(n(S(=O)(=O)c3ccccc3)c3ccc(NS(=O)(=O)c4ccccc4)cc23)C1	23.1% (inactive)
CC(=O)N1CCCc2cc(S(=O)(=O)N3CCCC(C(=O)N4CCN(c5cccc(Cl)c5)CC4)C3)ccc21 (stereo not drawn)	24.2% (inactive)
O=C(CN1C(=O)c2ccccc2S1(=O)=O)N1CCc2ccccc21	36.9% (active)

SMILES	cytotoxicity
COc1ccccc1/C=C/CN1CCC(CO)(Cc2ccccc2)CC1	-4.47% (inactive)
CCc1ccc(C2C(C#N)=C(N)N(N3CCOCC3)C3=C2C(=O)CC(C)(C)C3)s1 (stereo not drawn)	25.2% (active)
C=CCOc1nc2c(c(=O)n(C)c(=O)n2C)n1Cc1ccc(Cl)cc1Cl	26.7% (active)
O=C(Cn1cc(C(=O)C2CC2)c2ccccc21)Nc1ccccc1Cl	16.3% (inactive)
O=C(Nc1cccc(S(=O)(=O)Nc2ccc(Cl)cc2)c1)c1ccc2c(c1)OCCO2	28.9% (active)
COc1ccccc1N1CCN(Cc2cc(OC)c3c(c2)OCO3)CC1	22.5% (inactive)
NS(=O)(=O)c1ccc(CCNC(=O)CCCn2c(SCC(=O)N3CCCC3)nc3ccsc3c2=O)cc1	-12.7% (inactive)
Cc1ccc(NC(=O)CN(C)CC(=O)Nc2cccc(F)c2)cc1[N+](=O)[O-]	29% (active)
O=C(O)CCCn1cc(NC(=O)COc2cccc(Cl)c2)cn1	11.7% (inactive)
CCC(Cc1ccccc1)NC(=O)C1CCCCC1 (stereo not drawn)	9.02% (inactive)
CC1(C)Cc2ccccc2/C(=C/C(=O)c2ccccc2)N1	4.12% (inactive)
COc1ccc(C(=O)NC2CCCc3c2cnn3-c2cccc(C)c2C)c(OC)n1 (stereo not drawn)	26.7% (active)
COc1ccc(Cc2nnc(N/N=C/c3ccccc3O)[nH]c2=O)cc1OC	43.8% (active)
Cc1ccsc1C(=O)OCC(=O)c1cc(C)n(CC2CCCO2)c1C (stereo not drawn)	26.6% (active)
C/C(=N\Nc1ccc(Cl)nn1)c1ccccc1O	23.9% (inactive)
CCn1c(SCc2ccccc2)nc2cc(OC)c(OC)cc2c1=O	23.5% (inactive)
CN(C)c1cc[n+](Cc2ccccc2)cc1	33.3% (active)
O=C1/C(=C/c2ccc(F)cc2)SC(=S)N1NS(=O)(=O)c1ccccc1	16.4% (inactive)
